Measured values taken from PubChem BioAssay AID1030 (National Center for Advancing Translational Sciences (NCATS), 2008).
Values joined by “and” are separate entries in the source; they are usually repeats but may differ in a detail not shown here. Identical values can stand only once. Hit rate of the full screen: of about 220,000 compounds, about 16,000 (7.3%) were called active. Not shown: some 25% with an inconclusive outcome. Calls follow the shape of the dose curve; as a rule, active = well fitted inhibition curve with a large enough effect (not every such curve was filed as active); inconclusive = small, poorly fitted or top-dose-only effect, or another doubt; inactive = no such curve, though single readings can be large or run the other way. The list comes from a sample in which actives are over-represented; it also holds similar structures and randomly drawn compounds.

Target: Aldehyde dehydrogenase 1A1 (Homo sapiens) (UniProt P00352)
Sequence (P00352 whole entry, looked up): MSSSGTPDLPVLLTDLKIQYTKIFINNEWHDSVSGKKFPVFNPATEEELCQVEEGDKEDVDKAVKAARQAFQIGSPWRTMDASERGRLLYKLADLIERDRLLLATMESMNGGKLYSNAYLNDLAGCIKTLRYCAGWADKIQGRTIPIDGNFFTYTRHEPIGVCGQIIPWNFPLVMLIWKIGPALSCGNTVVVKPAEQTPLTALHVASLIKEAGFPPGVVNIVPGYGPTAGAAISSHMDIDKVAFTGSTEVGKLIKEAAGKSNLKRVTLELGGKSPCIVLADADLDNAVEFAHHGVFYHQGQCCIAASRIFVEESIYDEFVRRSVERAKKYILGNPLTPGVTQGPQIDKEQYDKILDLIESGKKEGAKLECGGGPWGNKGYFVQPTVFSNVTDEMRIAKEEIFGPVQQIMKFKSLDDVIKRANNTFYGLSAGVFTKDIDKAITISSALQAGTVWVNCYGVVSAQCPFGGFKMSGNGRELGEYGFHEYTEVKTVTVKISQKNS
Assay: qHTS Assay for Inhibitors of Aldehyde Dehydrogenase 1 (ALDH1A1);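 as to activity, negative = inhibition: plate controls were no enzyme wells and a reference inhibitor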
Conditions: Purified ALDH1A1, NADH fluorescence, propionaldehyde substrate; series mostly up to 75.3 µM
Potency is read from the fitted curve at half-maximal effect.

Potency, active:
COc1cc(C2CC(=O)N3CN(Cc4ccccc4)CSC3=C2C#N)ccc1OCc1ccccc1 (stereo not given) 10 µM
CN(C)c1ccc(C=NCCc2ccc(S(N)(=O)=O)cc2)cc1 0.708 µM
Cc1ccccc1N/N=C/c1ccc(N2CCOCC2)cc1 8.91 µM
COc1ccccc1NC(=O)CSc1nnc(Cc2cccn2C)n1-c1ccc(F)cc1 17.8 µM
CC(C)(C)c1cc(CN2CCN(CCC#N)CC2)cc(C(C)(C)C)c1O 7.08 µM
CCN(CC)P(=O)(/C(Cl)=C\Nc1c(C)n(C)n(-c2ccccc2)c1=O)N(CC)CC 17.8 µM

Potency, inactive:
Cn1c(=O)[nH]c(=O)c2c1nc(N1CCCCCC1)n2CC(=O)c1ccccc1
C=CCn1c(=S)sc2c(=O)[nH]c(C)nc21
CSCCC(NC(=O)c1ccc(=O)n(C)n1)c1nc2ccccc2[nH]1 (stereo not given)
O=C(CN1CCN(c2ccc(Cl)cc2)CC1)N1CCCC1
O=C(CCc1ccc(S(=O)(=O)N2CCOCC2)cc1)NN=C1CCCCCCC1
CN1CCN(C(=O)Cn2c(C(F)(F)F)nc3ccccc32)CC1
O=C(NN1C(=O)C2C3C=CC(C3)C2C1=O)c1ccco1 (stereo not given)
Cc1cccnc1NC(=O)CSc1nnc(COc2ccc(C(C)C)cc2)n1C
O=C(/C=C/c1ccccc1Cl)Nc1ccc(S(=O)(=O)Nc2ncccn2)cc1
CCCC(C)C(=O)NCc1ccncc1 (stereo not given)
Cc1cccc(CNc2cc(-c3ccccc3Cl)ncn2)c1
COc1ccc(C(=O)COC(=O)COc2ccc(C)c(C)c2)cc1
O=C1N/C(=C/c2cccs2)C(=O)N1Cc1ccc(F)cc1
Cc1[nH][nH]c(=O)c1N=Nc1ccccc1
Cc1cccc(NC(=O)c2ccc(OCC(=O)NCc3ccccc3)cc2)c1C
O=C(NC1CC1)c1cccc(Br)c1
C/C=C1\C2C=C(C)CC1(N)c1ccc(=O)[nH]c1C2 (stereo not given)
Cn1c(N)cc(-c2ccc(F)cc2)c(C#N)c1=O
Cn1cnnc1SCC(=O)Nc1ccc(N2CCOCC2)cc1
O=C(CSc1nnc(-c2ccc([N+](=O)[O-])cc2)o1)Nc1ccccn1
CC1=CC(=C(C#N)c2nc3ccccc3s2)C=C(C)N1c1ccc(F)cc1F
CCC(CC)NC(=O)CSc1nnc(-c2c[nH]c3ccccc23)o1
COc1ccc(-c2nnc(SCC(=O)c3ccco3)n2-c2ccccc2)cc1

activity, negative = inhibition, inactive:
COc1ccc(/C=C/NC(=O)Cc2ccc(OC)c(OC)c2)cc1 8.87% [at 13.5 µM] and 1.01% [at 13.5 µM]
